Screening data: PubChem BioAssay, National Center for Advancing Translational Sciences (NCATS)
VP16 counter = inhibits Gal4-VP16 luciferase reporter, ROR gamma counter-screen; Drosophila S2 Gal4-VP16 UAS-luciferase, luminescence, 20 h; Potency, µM (series often up to 53.6 µM), most hits filed as inhibitors; hit rate 3.5% among 310,000;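 note: Gal4-VP16 expression switched on by copper sulfate through the metallothionein promoter; nearly all actives have a fitted effect of over 50% in size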
SW480 rereplic = DNA re-replication induction in SW480 cells | SW480 DNA re-replication, Hoechst DNA content imaging, 48 h | Potency, µM (titrated, usually from 46.1 µM), usual class: activators | hit rate 1.8% among 340,000 | AID 624297; note: nearly all actives have a fitted effect of over 55% in size
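Hoechst fluorescence of nuclei (405 nm excitation, 500-530 nm emission) measured by plate-scanning imager after 48 hr compound exposure at 37 C; re-replication scored as increased number of nuclei with elevated intensity.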
MCF10A rereplic = inducers of DNA re-replication in MCF 10A breast cells; MCF 10A DNA re-replication, Hoechst nuclear intensity, 48 h; Potency, µM (doses to about 46.1 µM), usual class: activators; hit rate 2.9% among 350,000; AID 624296; note: nearly all actives have a fitted effect of over 50% in size
ELG1 repair inh = blocks ELG1-dependent DNA repair in HEK293T cells; HEK293T ELG1-luciferase reporter, luminescence, 16 h; DNA damage induced by 5-fluorouridine; Potency, µM (top dose mostly 46.1 µM), most hits filed as inhibitors; hit rate 2.3% among 330,000; AID 504467; note: nearly all actives have a fitted effect of over 55% in size
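Overnight (16 hr) co-exposure of 2,000 cells/well to 5-fluorouridine and compound at 37 °C preceded detection. Luciferase was quantified via ONE-Glo luminescence; loss of signal denotes inhibition.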
RORgamma inh = inhibitors of mouse ROR gamma transcriptional activity; P51450; Drosophila S2 Gal4-RORgamma UAS-luciferase reporter, 20 h; Potency, µM (top dose mostly 53.6 µM), actives largely listed as inhibitors; hit rate 5.4% among 310,000; AID 2551; note: nearly all actives have a fitted effect of over 60% in size
Target sequence (P51450 whole entry, looked up, the tested form may be a part): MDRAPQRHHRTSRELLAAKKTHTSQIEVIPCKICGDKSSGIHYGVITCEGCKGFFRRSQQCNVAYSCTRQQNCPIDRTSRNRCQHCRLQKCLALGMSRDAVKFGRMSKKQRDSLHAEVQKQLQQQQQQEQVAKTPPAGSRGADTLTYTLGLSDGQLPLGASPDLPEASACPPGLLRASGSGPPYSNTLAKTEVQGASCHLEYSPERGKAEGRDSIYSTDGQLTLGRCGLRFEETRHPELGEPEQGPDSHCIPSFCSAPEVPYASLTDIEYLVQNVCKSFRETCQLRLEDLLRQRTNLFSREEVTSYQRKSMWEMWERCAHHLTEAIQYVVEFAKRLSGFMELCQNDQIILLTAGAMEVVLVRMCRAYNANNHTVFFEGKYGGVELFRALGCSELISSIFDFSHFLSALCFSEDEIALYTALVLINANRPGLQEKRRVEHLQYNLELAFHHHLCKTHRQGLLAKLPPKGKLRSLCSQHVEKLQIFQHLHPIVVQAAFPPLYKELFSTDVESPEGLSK
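Schneider cells (Drosophila), stable Gal4 DBD–ROR gamma + UAS-luc; 1 hr cmpd preincubation; Cu2+ induction 700 uM final; 20 hr ambient; luminescence.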
Each line names hits and unclear results; the compound was inactive in the other large screens. This is a sample that favours compounds with a hit; in the whole collection about 10% have one here. Calls come from the whole dose curve; as a rule, active = well fitted curve in the direction sought with a large enough effect; inconclusive = small, poorly fitted or top-dose-only effect, or another doubt; inactive = no such curve, though single readings can be large; an effect the other way counts as inactive or inconclusive.

Cc1cccc(NC(=S)NCCc2ccccn2)c1	VP16 counter inconclusive, RORgamma inh inconclusive
Cc1cc(C(=O)Nc2ccc3ccccc3c2)c(C)o1	VP16 counter inconclusive, ELG1 repair inh inconclusive, RORgamma inh 8.9µM
O=C(N/N=C/c1ccc(OCC(=O)N2CCCCC2)cc1)c1ccccc1O	ELG1 repair inh inconclusive
C/C=C1\COC(C(=O)NCCN2CCCC2)(C(F)(F)F)C=C1C=C1CCCCC1 (centres undefined)	SW480 rereplic inconclusive, MCF10A rereplic 6.5µM (no result: ELG1 repair inh)
Cc1ccc(-c2cc3nc(-c4ccccc4)cc(N4CCOCC4)n3n2)cc1	SW480 rereplic inconclusive, MCF10A rereplic 16µM, ELG1 repair inh inconclusive, RORgamma inh inconclusive
CC1Cc2cc(S(=O)(=O)NCCc3ccccc3)ccc2N1C(=O)C1CC1 (centres undefined)	VP16 counter inconclusive, MCF10A rereplic inconclusive, RORgamma inh inconclusive
CC1=CN2C(=N)/C(=C/c3ccc(C)o3)C(=O)N=C2S1	VP16 counter 10µM, ELG1 repair inh inconclusive, RORgamma inh 1.4µM
O=C(Nc1ccccc1N1CCCCC1)C1CCN(S(=O)(=O)c2ccccc2C(F)(F)F)CC1	MCF10A rereplic inconclusive, ELG1 repair inh inconclusive (no result: VP16 counter, RORgamma inh)
CCOc1ccccc1-n1nnnc1SCC(=O)NCC1(N2CCOCC2)CCCCC1	ELG1 repair inh inconclusive (no result: VP16 counter, RORgamma inh)
Cc1cc(OCC(=O)Nc2ccncc2)ccc1Cl	VP16 counter 11µM, RORgamma inh inconclusive
COc1ccc(C(=O)CC(=O)C(=O)Nc2cc(C)ccc2C)cc1	VP16 counter 10µM, SW480 rereplic inconclusive, RORgamma inh 7.1µM
CN(C)/C=C(/C(=O)c1ccc(Cl)c(Cl)c1)S(C)(=O)=O	none
COC(=O)c1ccc(NC(=O)c2cc(-c3ccncc3)nc3ccccc23)cc1	none (no result: VP16 counter, RORgamma inh)
CC1C/C(=C/c2ccncc2)C(=O)/C(=C/c2ccncc2)C1 (centres undefined)	VP16 counter 2.8µM, SW480 rereplic inconclusive, MCF10A rereplic 0.46µM, ELG1 repair inh 21µM, RORgamma inh 7.1µM
CSc1ncccc1C(=O)OCC(=O)NC(C)CCc1ccccc1 (centres undefined)	MCF10A rereplic inconclusive (no result: VP16 counter, RORgamma inh)
Cc1cccc(-n2cnc3c(c2=O)c2nc4ccccc4nc2n3Cc2ccco2)c1	MCF10A rereplic inconclusive, ELG1 repair inh 18µM, RORgamma inh inconclusive
Cc1cccc(NC2CNC(=O)NC2=O)c1 (centres undefined)	none (no result: VP16 counter, ELG1 repair inh, RORgamma inh)
O=[N+]([O-])c1cccc(-c2ccc(C(=S)N3CCOCC3)o2)c1	ELG1 repair inh inconclusive
Cc1ccc(CC2CC(=O)N(C(Cc3ccccc3)C(=O)O)C2=O)cc1 (centres undefined)	MCF10A rereplic inconclusive
O=C(CSc1nnnn1-c1ccc(C(=O)O)cc1)NC1CC1	none
O=C(Cc1ccc(Cl)cc1)NNC(=S)NC(=O)c1cccnc1	RORgamma inh inconclusive
CC(C)(C)OC(=O)C[C@H]1C/C=C\C[C@H](CC(=O)N[C@H](CO)Cc2ccccc2)C(=O)N2CCC[C@@H]2COC1=O	none (no result: VP16 counter, RORgamma inh)
CCN(CC)C(=S)Sc1c(-c2ccccc2)c2cc(Cl)ccc2[nH]c1=O	VP16 counter 7.9µM, MCF10A rereplic inconclusive, RORgamma inh 8.9µM
COc1cc(C(=O)NC23CC4CC(CC(C4)C2)C3)cc(OC)c1OC	SW480 rereplic inconclusive
COCCN(C(=O)c1snc(C(N)=O)c1N)C(C(=O)NC1CCCCC1)c1ccc(F)cc1 (centres undefined)	SW480 rereplic inconclusive, MCF10A rereplic 16µM
CCOc1ccc(/C=N/N2C(=O)C(CC(=O)Nc3ccc(F)cc3F)SC2=NC)cc1OC (centres undefined)	SW480 rereplic inconclusive, MCF10A rereplic inconclusive
Cc1cc2cc(CCNC(=O)c3cccc([N+](=O)[O-])c3)c(=O)[nH]c2cc1C	MCF10A rereplic inconclusive, ELG1 repair inh 23µM
Cc1ccc(NC(=O)c2cccc(OCc3c(C)noc3C)c2)c(C)c1	RORgamma inh inconclusive
Cc1c(NC(=O)CSC(=S)N2CCCC2)c(=O)n(-c2ccccc2)n1C	none (no result: VP16 counter, RORgamma inh)
Cc1c(Cl)cccc1NC(=S)NCc1cccn1C	VP16 counter 18µM, RORgamma inh 4.5µM
COc1ccc(C2NC(=O)c3sc4nc(C)c(C(C)=O)c(-c5ccc(Cl)cc5)c4c3N2)cc1 (centres undefined)	SW480 rereplic inconclusive, MCF10A rereplic 16µM
COc1ccc(OC)c(-n2c(-c3ccc(C)cc3)n[nH]c2=S)c1	VP16 counter inconclusive, ELG1 repair inh inconclusive, RORgamma inh 3.98µM
COc1ccc(N2C(=O)/C(=C\c3ccco3)N=C2SCC(=O)NC(C)C)cc1Cl	VP16 counter inconclusive, ELG1 repair inh inconclusive, RORgamma inh inconclusive
CCCc1ccc2oc(C(=O)N(C)Cc3nccs3)c(C)c2c1	MCF10A rereplic inconclusive, ELG1 repair inh inconclusive, RORgamma inh inconclusive
NS(=O)(=O)c1cccc(NC(=O)COC(=O)C2(c3cccc(F)c3)CCCC2)c1	none
Cc1cc2nc3ccc(=[N+](C)C)cc-3sc2cc1N	VP16 counter 35.5µM, SW480 rereplic inconclusive, ELG1 repair inh 0.651µM, RORgamma inh inconclusive
COc1cc(C(=O)N2CCN(c3cccc(C)c3C)CC2)cc(OC)c1OC	SW480 rereplic 0.73µM, MCF10A rereplic 10µM, ELG1 repair inh inconclusive, RORgamma inh inconclusive
CCCCCCc1cc2cc(S(=O)(=O)c3ccc(C)cc3)c(=O)oc2cc1O	VP16 counter inconclusive, SW480 rereplic 18µM, MCF10A rereplic inconclusive, RORgamma inh inconclusive
O=Cc1cccn1-c1nccc(-c2ccco2)n1	none
Cc1c(C(=O)Nc2ccc(N3CCOCC3)cc2)cccc1[N+](=O)[O-]	none
O=C1OCCN1C(=O)[C@H]1[C@H](c2ccccc2)C(c2ccccc2)=NN1c1ccccc1	MCF10A rereplic 21µM
CCCCCC(=O)NC(=S)NNC(=O)CC	RORgamma inh 11µM
O=C(N/N=C1/CCCc2ccccc21)c1cc([N+](=O)[O-])cc([N+](=O)[O-])c1	RORgamma inh 11µM (no result: SW480 rereplic, MCF10A rereplic)
CSc1ccccc1C(=O)NC1CCCCC1	none
Cc1sc(N/N=C/c2ccco2)nc1-c1ccccc1	VP16 counter inconclusive, ELG1 repair inh inconclusive, RORgamma inh 11µM
CCN(CC)S(=O)(=O)c1cccc(-c2n[nH]c(=S)n2/N=C/c2ccc(OC(F)F)cc2)c1	VP16 counter 13µM
COc1ccccc1NC(=S)N(Cc1ccccn1)Cc1ccccc1Cl	ELG1 repair inh inconclusive
CC(C)(C)NC(=S)N/N=C/c1c(Cl)cccc1Cl	VP16 counter 5µM, ELG1 repair inh inconclusive, RORgamma inh 4.5µM
OCC1O[C@H](OC2C(CO)O[C@@](O)(CO)C2O)C(O)C(O)C1O (some centres undefined)	none (no result: ELG1 repair inh)
Cn1c(CNC(=O)CNC(=O)c2ccccc2F)cc(=O)n(C)c1=O	none
COC(=O)/C=C1/S/C(=N/NC(=O)c2ccc(OC)cc2)NC1=O	VP16 counter inconclusive, ELG1 repair inh inconclusive, RORgamma inh 14µM
